{"source": "PubChem BioAssay (NCATS)", "note": "Records with an inconclusive call do not appear. Active and inactive are the calls of the source. Calls follow the shape of the dose curve; as a rule, active = well fitted inhibition curve with a large enough effect; inconclusive = small, poorly fitted or top-dose-only effect; inactive = flat fitted curve, though single readings scatter. % is scaled to controls: 0 for no effect and ±100 for the full control effect.", "data": [{"assay": "P-glycoprotein substrates identified in KB-8-5-11 adenocarcinoma cell line, qHTS therapeutic library screen (AID 1346987); also: nearly all actives have a fitted effect of over 65% in size", "conditions": "KB-8-5-11 (P-gp overexpressing) viability, CellTiter-Glo, 72 h; series mostly up to 44.5 µM; activity change, negative = cytotoxicity: at the top concentration", "procedure,_shortened": "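Steps: plate 500 KB-8-5-11 cells/well in DMEM + 10% FCS (colchicine removed); pin compounds in dose-response; incubate 72 h, 37 degree C, 5% CO2; add CellTiter-Glo, 5 min; read luminescence.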", "values": [{"smiles": "C[C@@H]1O[C@@H](O[C@H]2[C@H](OC(=O)C34CCC5(C)C(=CCC6C7(C)CC(O)C(O[C@@H]8O[C@H](C(=O)O)[C@@H](O)[C@H](O)[C@H]8O)C(C)(C(=O)O)C7CCC65C)C3CC(C)(C)CC4O)O[C@H](C)[C@@H](O)[C@@H]2O)[C@H](O)[C@@H](O[C@@H]2OC[C@](O)(CO)[C@H]2O[C@@H]2O[C@H](CO)[C@@H](O)[C@H](O)[C@H]2O)[C@H]1O", "note": "(some centres undefined)", "activity change, negative = cytotoxicity": "5.75% [at 9.29 µM] (inactive)"}, {"smiles": "C/C=C(\\C)C(=O)OC[C@H]1O[C@H](O[C@H]2O[C@H](CO)[C@@H](OC(=O)/C(C)=C/C)[C@H](O)[C@H]2O[C@@H]2O[C@H](CO)[C@@H](O)[C@H](O)[C@H]2O)[C@H](O[C@@H]2O[C@H](CO)[C@@H](O)[C@H](O)[C@H]2O)[C@@H](O)[C@@H]1O", "outcome": "inactive [at 9.29 µM]"}, {"smiles": "COCCCNCC1COc2ccccc2O1", "note": "(centres undefined)", "outcome": "inactive"}, {"smiles": "COc1ccc(C)c2sc(NC(=O)c3ccncc3)nc12", "outcome": "inactive"}, {"smiles": "N[C@@H](CC(=O)N1CCn2c(nnc2C(F)(F)F)C1)Cc1[nH]nc2c(F)c(F)ccc12", "activity change, negative = cytotoxicity": "0.719% (inactive)"}, {"smiles": "CCOC(=O)[C@H](CCc1ccccc1)CC1(C(=O)N[C@H]2CCc3ccccc3N(CC(=O)O)C2=O)CCCC1", "outcome": "inactive"}, {"smiles": "OC1COC(OCC2OC(OCCc3ccccc3)C(O)C(O)C2O)C(O)C1O", "note": "(centres undefined)", "activity change, negative = cytotoxicity": "1.01% [at 17.3 µM] (inactive)"}, {"smiles": "CCC(NC(=O)CC(NC(=O)C(CO)NC(=O)C(CC)NC(=O)c1ccc[nH]1)c1ccccc1)C(=O)O", "note": "(centres undefined)", "activity change, negative = cytotoxicity": "6.9% [at 17.3 µM] (inactive)"}, {"smiles": "O=C(/C=C/c1ccc(O)cc1)O[C@H]1[C@@H]2C=CO[C@@H](O[C@@H]3O[C@H](CO)[C@@H](O)[C@H](O)[C@H]3O)[C@@H]2[C@@]2(CO)O[C@@H]12", "activity change, negative = cytotoxicity": "2.44% [at 17.3 µM] (inactive)"}]}]}
